Most compounds without a hit are left out; they make up all but 12% or so of the library.
Pf growth 96h: Primary qHTS for delayed death inhibitors of the malarial parasite plastid, 96 hour incubation. P. falciparum luciferase reporter growth, 96 h. actives 6.9% (n = 320,000). AID 504834, 2011. Potency, µM (series often up to 28.7 µM), without a hit: at the top dose activity change, negative = inhibition, usual class: inhibitors; further: on the % scale 0 is the no-effect control and ±100 the full control effect
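Erythrocytes infected with luciferase-expressing P. falciparum were dispensed at 2% hematocrit and 0.05% parasitemia (final), then incubated with compounds 96 hours at 37 C in 5% CO2. Luminescence after detection reagent addition reported growth.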
Sm TGR inh: qHTS Assay for the Inhibitors of Schistosoma Mansoni Peroxiredoxins; purified TGR, DTNB reduction, TNB absorbance 405 nm; Potency, µM (highest dose often 114 µM), without a hit: at the top dose activity change, negative = inhibition, actives largely listed as inhibitors; AID 485364, 2010; actives 3% (n = 360,000); Schistosoma mansoni thioredoxin glutathione reductase (TGR), Q962Y6; further: on the % scale 0 is the no-effect control and ±100 the full control effect; nearly all actives have a fitted effect of over 60% in size
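TGR 20 nM + NADPH 100 uM (dispensed conc.), cpd preinc 15 min RT; start with NADPH (500 uM addition) then DTNB (15 mM addition). Kinetic TNB absorbance, 405 nm filter. Four-parameter Hill fit across titration.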
SARS PLP yeast: qHTS of Yeast-based Assay for SARS-CoV PLP; S. cerevisiae expressing SARS-CoV PLpro, growth rescue; Potency, µM (doses to about 32.9 µM), inactives show at the top dose activity, positive = growth rescue, usual class: activators; actives 0.19% (n = 330,000); AID 485353, 2010; calls by dose curve; further: 0% is about no effect; nearly all actives have a fitted effect of over 55% in size
AmpC no deterg: qHTS Inhibitors of AmpC Beta-Lactamase (assay without detergent). AmpC nitrocefin hydrolysis, absorbance 480 nm, 0.0001% Triton. Potency, µM (titrated, usually from 57.1 µM), for the others: at the top dose activity change, negative = inhibition, usual class: inhibitors. actives 0.52% (n = 330,000). AID 485341, 2010;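 further: plate controls were no compound for no effect and no enzyme for full effect; nearly all actives have a fitted effect of over 20% in size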
Target sequence (P00811 whole entry, looked up): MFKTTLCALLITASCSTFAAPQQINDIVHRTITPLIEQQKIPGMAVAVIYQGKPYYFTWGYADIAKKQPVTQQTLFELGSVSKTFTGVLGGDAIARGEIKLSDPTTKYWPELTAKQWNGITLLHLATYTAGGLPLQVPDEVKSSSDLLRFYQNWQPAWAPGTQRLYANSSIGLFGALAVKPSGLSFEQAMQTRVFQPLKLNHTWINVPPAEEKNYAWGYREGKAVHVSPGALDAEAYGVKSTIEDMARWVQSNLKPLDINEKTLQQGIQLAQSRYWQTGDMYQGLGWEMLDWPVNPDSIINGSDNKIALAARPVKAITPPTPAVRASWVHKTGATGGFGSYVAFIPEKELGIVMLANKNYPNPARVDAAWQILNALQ
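AmpC (5.3 nM in the dispensed reagent) in 20 mM phosphate pH 7.0 with 0.01% (detergent screen) or 0.0001% Triton X-100 was preincubated with compounds for 15 min at room temperature. Nitrocefin was then added from an 800 uM solution, and hydrolysis was followed at 480 nm.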
AmpC inh detg: qHTS Inhibitors of AmpC Beta-Lactamase (assay with detergent). Potency, µM (titrated, usually from 114 µM), for inactives: at the highest dose activity change, negative = inhibition, most hits filed as inhibitors. AmpC hydrolysis of nitrocefin, absorbance 480 nm, 0.01% Triton. P00811. actives 0.041% (n = 370,000);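 further: 0% = no-compound wells and -100% = no-enzyme wells; nearly all actives have a fitted effect of over 25% in size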
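AmpC (5.3 nM in the dispensed reagent) in 20 mM phosphate pH 7.0 with 0.01% (detergent screen) or 0.0001% Triton X-100 was preincubated with compounds for 15 min at room temperature. Nitrocefin was then added from an 800 uM solution, and hydrolysis was followed at 480 nm.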
Pf growth 48h: Primary qHTS for delayed death inhibitors of the malarial parasite plastid, 48 hour incubation; P. falciparum luciferase growth in erythrocytes, 48 h; Potency, µM (titrated, usually from 28.7 µM), for inactives: at the highest dose activity change, negative = inhibition, actives largely listed as inhibitors; actives 5.9% (n = 310,000); AID 504832, 2011; further: on the % scale 0 is the no-effect control and ±100 the full control effect
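Here the parasites carry a stable luciferase gene and grow inside erythrocytes in Albumax-based RPMI medium with compound for one erythrocytic cycle. Activity is scored as loss of luminescent signal.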
* = called active by the depositor; u = inconclusive; x = no result shown; [ ] = remark or other dose. Unless noted, the call rests on the fitted dose curve; in most records, active means well fitted curve in the direction sought with a large enough effect; inconclusive means small, poorly fitted or top-dose-only effect, or another doubt; inactive means no such curve, though single readings can be large; an effect the other way counts as inactive or inconclusive. Potency means the concentration at half of the fitted maximal effect.

SMILES	Pf growth 96h	Sm TGR inh	SARS PLP yeast	AmpC no deterg	AmpC inh detg	Pf growth 48h
Cc1cccc(C(=O)N2CCc3cc(-c4csc(NC(=O)CN5CCCC5)n4)ccc32)c1	u	12%	0%	69%	5%	u
CN(c1ccccc1)S(=O)(=O)c1ccc(NC(=O)c2nc(S(C)(=O)=O)ncc2Cl)cc1	0%	1.3µM*	x	-10%	2%	17%
CS(=O)(=O)c1ccc2nc(NC(=O)Nc3ccc(Cl)c(Cl)c3)sc2c1	47%	4%	15%	-13%	1%	-22%
CCN(CC(=O)Nc1cccc(OC)c1)C(=O)C1CCN(C(=O)Nc2ccccc2)CC1	u	-27%[11.4 µM]	-2%	16%	-13%	x
COc1ccc(-c2nnc(SCC(=O)N3CCN(c4ccccc4)CC3)o2)cc1OC	-4%	-13%	-2%	-13%	u	39%
COc1ccc(C(=O)N2CCCC(CO)(Cc3ccccc3C)C2)o1 (centres undefined)	u	45µM*	-3%	37%	-9%	-30%
Cc1ccc(-c2nnn(CC(=O)N3c4ccccc4CCc4ccccc43)n2)cc1	u	0%	-6%	-15%	u	10µM*
COc1ccccc1CNc1ccc(C(=O)O)cc1	15%	0%	16%	-19%	u	x
CCCCNCC1C(Oc2ccc(Cl)cc2)C(=O)N1c1ccccc1C (centres undefined)	-82%	-3%	-4%	4%	u	15µM*
CN1C(=O)c2ccccc2N(C)C1c1ccc(F)cc1 (centres undefined)	3%	4%	-6%	-20%	-13%	u
COc1cccc(CN(C)C(=O)CCN=C2NS(=O)(=O)c3ccccc32)c1	x	x	4%	-11%	x	x
O=C(Cn1c(=O)c2c(ncn2Cc2ccccc2)n(Cc2ccccc2)c1=O)N1CCc2ccccc21	x	3%	-7%	-13%	-12%	3.3µM*
COc1ccc(C2(c3ccc(OC)cc3)NC(=O)N(CC(=O)N(C)C)C2=O)cc1	-18%	0%	1%	31%	-8%	3%
Cc1nnc2sc(-c3ccc(NC(=O)CSc4ccc(Cl)cc4)cc3)nn12	u	-13%	-15%	9%	-3%	5.2µM*
COCCN=C1Sc2nc3ccc(C)cc3cc2CN1Cc1ccco1	u	-12%	-6%	85%	-5%	x
Cc1cc(Cl)ccc1Oc1ccccc1C(=O)CC#N	u	-1%	-4%	4µM*	10%	-1%
COc1cccc(C2/C(=C(\O)c3ccc(OC)c(OC)c3)C(=O)C(=O)N2c2cc(C)on2)c1 (centres undefined)	5.2µM*	0%	-5%	-25%	u	18%
COC(=O)c1ccc(Cl)cc1NC(=O)/C=C/c1ccc(C)o1	0%	20µM*	-5%	-49%	1%	-1%
CNC(=O)C(=O)NCCC1CCCCN1S(=O)(=O)c1cccs1 (centres undefined)	2%	-3%	4%	-8%	-6%	13%
O=C(C[C@H]1C(=O)N(CCc2ccccc2)C[C@@H]1Cc1ccccc1)Nc1ccccc1	10µM*	-12%	-2%	27%	u	u
CCOC(=O)c1cc(-c2ccccc2)n(-c2cccc(C(=O)Nc3cccc(SC)c3)c2)c1C	x	12%	x	x	9%	x
COC(=O)c1cc(Cl)c(NC(=O)/C=C/c2ccc(Cl)cc2Cl)cc1OC	60%	9%	10%	-11%	8%	36%
Cc1ccc(CN2c3ccccc3-c3nc(SCC(=O)Nc4c(C)cc(C)cc4C)ncc3S2(=O)=O)cc1	x	3%	x	x	10%	x
COc1ccc(C)c2sc(NC(=O)c3ccc(S(=O)(=O)N4CCCCC4)cc3)nc12	x	7%	x	x	1%	x
O=C(CS(=O)(=O)c1cccc2nsnc12)NCc1ccc(Cl)cc1	x	-16%	x	x	-8%	x
SMILES	Pf growth 96h	Sm TGR inh	SARS PLP yeast	AmpC no deterg	AmpC inh detg	Pf growth 48h
O=c1oc2ccccc2c2oc3cc(O)c(O)cc3c12	71%	0%	-1%	14µM*	-1%	32%
COc1ccc(/C=C/c2n[nH]c(=O)c(C#N)c2C)cc1	9%	-13%	2%	-16%	-6%	u
Cc1cc(C)cc(OCc2nc(-c3cccnc3)no2)c1	-9%	-6%	-1%	32%	0%	-2%
Cc1nn2c(-c3ccco3)nnc2c2ccccc12	1%[5.75 µM]	0%	x	x	-10%	0%
CCS(=O)(=O)N1CCC(C(=O)Nc2ccc(C(C)=O)cc2)CC1	-9%	10%	3%	-3%	-14%	u
O=C(Nc1cc(Cl)cc(Cl)c1)c1cc(S(=O)(=O)NC2CCCC2)ccc1F	x	3%	x	x	8%	x
Cc1cc(C)nc(NC(=NCc2ccc3c(c2)OCO3)NC(=O)Nc2ccccc2)n1	41%	1.4µM*	x	x	-5%	u
CCCCCc1cc(=O)oc2c(C(CCN3CCCCC3)c3ccc(OC)cc3)c(OC)cc(OC)c12 (centres undefined)	2.6µM*	-21%	-1%	129%	6%	3.3µM*
CN1C(=O)c2ccccc2N(C)C1c1ccc2c(c1)OCO2 (centres undefined)	-24%	-2%	9%	0%	-16%	10µM*
CC(CNC(=O)c1ccc(Cn2c(SCc3ccccc3)nc3cccnc32)cc1)c1ccccc1 (centres undefined)	x	4%	x	x	15%	x
COc1cccc(C2C=C(c3ccc(OC)cc3OC)Nc3nnnn32)c1 (centres undefined)	3%	25µM*	-3%	-17%	-16%	0%
C=CCn1c(NCc2ccccc2OC)nc2ccccc21	u	1%	-4%	-14%	-2%	61%
CCOc1ccccc1CNC(=O)c1cc2oc3ccccc3c2n1CC	1.2µM*	9%	-1%	-22%	-4%	x
COCCCNC(=O)c1cccc(S(=O)(=O)N2CC3(C)CC2CC(C)(C)C3)c1 (centres undefined)	-5%	-2%	-8%	95%	u	u
Cc1nc(NC(=O)C(Cl)Cl)sc1C(=O)N(C)C	45%	-9%	3%	-22%	-6%	-1%

Compound activity as filed in PubChem BioAssay.
